Only a selection was taken, and hits are over-represented in it overall.
PNC assembly inh = High Content Assay for Compounds that inhibit the Assembly of the Perinucleolar Compartment | 140,000 compounds, 3.1% hits | AID 2417, 2010 | activity change (PNC), negative = inhibition, % at 10 µM | PC3M PTB-GFP, PNC prevalence imaging, 16 h; active compounds read low;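 active = readout at or below -70, meaning at least 70% loss of cells showing the perinucleolar compartment, a nuclear body marking cancer cells; inconclusive = readout between -30 and a set limit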;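 also: plate controls were DMSO wells for no effect and camptothecin positive control wells for full effect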
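Compounds are pinned in duplicate onto adhered PC3M cells stably expressing GFP-tagged PTB and incubated 16 h at 37 C. Cells are then fixed, nuclei stained with Hoechst, and PNC-positive cells counted.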
HttQ103 aggreg = qHTS Multiplex Assay to Identify Dual Action Probes in a Cell Model of Huntington: Aggregate Formation (GFP); PC12 HttQ103-GFP aggregates, Acumen cytometry, 40 h; Potency, µM (titrated, usually from 46.1 µM), for the others: top-dose activity change, negative = inhibition, most hits filed as inhibitors; 220,000 compounds, 1.1% hits; AID 1688, 2009; also: potency is read from the fitted curve at half-maximal effect; % is scaled to controls: 0 for no effect and ±100 for the full control effect; nearly all actives have a fitted effect of over 60% in size
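Steps: seed 1500 PC12 HTTQ103-GFP cells/well; add tebufenozide, 100 nM final; add compound titration; add ATPLite reagent; quantify GFP aggregates by laser scanning cytometry.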
HTT ATP protect = qHTS Multiplex Assay to Identify Dual Action Probes in a Cell Model of Huntington: Cytoprotection (ATP). PC12 HTT-Q103 induced, cytoprotection, ATP luminescence, 40 h. Potency, µM (doses to about 56.4 µM), for the others: cytoprotection (ATP increase), most hits filed as activators. 230,000 compounds, 0.14% hits. AID 1471, 2008; also: potency is read from the fitted curve at half-maximal effect; % of control where 0% means no effect; nearly all actives have a fitted effect of over 45% in size
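PC12 cells stably carrying ecdysone-inducible Htt exon 1 (Q103)–GFP were induced with 100 nM tebufenozide (final) alongside library compounds in a dose series. Cytoprotection was scored as retained ATP by ATPlite luminescence.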
An asterisk follows results filed as active; [ ] = dose if it differs, or a comment. Unless noted, calls follow the shape of the dose curve; as a rule, active = well fitted curve in the direction sought with a large enough effect; inconclusive = small, poorly fitted or top-dose-only effect, or another doubt; inactive = no such curve, though single readings can be large; an effect the other way counts as inactive or inconclusive.

Screening COc1ccc(/C(C)=N/NC(=O)CNC(=O)C2COc3ccccc3O2)c(OC)c1 (centres undefined) returned HttQ103 aggreg 0%[9.22 µM] and HTT ATP protect -5%[10 µM].
COc1ccc(NC(=O)c2ccc(-c3ccccc3C(F)(F)F)o2)cc1 was read as PNC assembly inh -100* and HttQ103 aggreg 9%.
For CC(C)CN(CCCNC(=O)CC1Oc2ccccc2NC1=O)CC(C)C (centres undefined) the results were PNC assembly inh 43, HttQ103 aggreg 8% and HTT ATP protect 16%[10 µM].
`O=C(c1ccccc1)c1c[nH]cc1-c1ccccc1` gave PNC assembly inh -100*, HttQ103 aggreg -11% and HTT ATP protect 15%[10 µM].
`O=C(CN1CCCC1)NCC12CC3CC(CC(C3)C1)C2` gave PNC assembly inh 18, HttQ103 aggreg 5% and HTT ATP protect -22%[0.074 µM].
Screening CCCCN(c1ccc(C(=O)OC)cc1)S(=O)(=O)c1ccccc1 returned HttQ103 aggreg 2% and HTT ATP protect -29%.
`CC(=O)Nc1cccc(NC(=O)C2CCCN2C(=O)Nc2cccc(F)c2)c1` (centres undefined) gave PNC assembly inh -20, HttQ103 aggreg 11% and HTT ATP protect -6%[10 µM].
For O=C(Nc1ccc(Cn2cccn2)cc1)c1ccc(COc2ccc(Br)cc2)cc1 the results were PNC assembly inh inconclusive, HttQ103 aggreg 17% and HTT ATP protect 25%.
For CCN(CC)c1ccc(/C=N/NC(=O)c2ccco2)c(O)c1 the results were HttQ103 aggreg inconclusive and HTT ATP protect -79%[10 µM].
For CCOC(=O)c1sc(NC(=O)c2cccc(S(=O)(=O)N3c4ccccc4CC3C)c2)cc1C (centres undefined) the results were PNC assembly inh -95*, HttQ103 aggreg 13% and HTT ATP protect -1%[10 µM].
Screening OC(COCc1ccc(Cl)cc1)CN1CCN(CC(O)COCc2ccc(Cl)cc2)CC1 (centres undefined) returned PNC assembly inh inconclusive, HttQ103 aggreg 4µM* and HTT ATP protect -20%[10 µM].
For COc1ccc(C(=S)N2CCN(c3cccc(Cl)c3)CC2)c(OC)c1 the results were HttQ103 aggreg -10%.
Cc1nc(CCN2C(=O)c3ccccc3C2=O)cs1 was read as PNC assembly inh -111*, HttQ103 aggreg -15% and HTT ATP protect -8%.
`CCOc1ccc(C(=O)NCC(=O)OCC(=O)Nc2cccc(S(=O)(=O)N3CCCC3)c2)cc1` gave HttQ103 aggreg -18%[9.22 µM] and HTT ATP protect 17%[10 µM].
`Cn1c(=O)[nH]c(=O)c2c1nc(NC1CCCCC1)n2CC(=O)NC1CCCCC1` gave PNC assembly inh 19, HttQ103 aggreg 0% and HTT ATP protect 5%[10 µM].
Screening CCOC(=O)C(C(=O)OCC)C1CCS(=O)(=O)C1 (centres undefined) returned PNC assembly inh -100*, HttQ103 aggreg -6% and HTT ATP protect 0%[10 µM].
COc1ccc(/C=C(\C#N)C(=O)NC2CCS(=O)(=O)C2)cc1OC (centres undefined) was read as PNC assembly inh -119*, HttQ103 aggreg -5% and HTT ATP protect 8%[10 µM].
O=C(O)CSCC(=O)Nc1ccc(C(=O)O)cc1 was read as PNC assembly inh -16, HttQ103 aggreg -16% and HTT ATP protect 1%.
Cc1c(C(=O)O)c(O)cc2c1C(=O)c1c(O)c([C@H]3O[C@H](CO)[C@@H](O)[C@H](O)[C@H]3O)c(O)c(O)c1C2=O was read as HttQ103 aggreg -4% and HTT ATP protect -34%[1.9 µM].
Screening COCCn1c(C(=O)N2CCCC2)cc2c1C[C@H]1CN(C(=O)c3ccccc3)[C@@](Cc3ccccc3)(C(=O)OC)[C@@H]21 returned HTT ATP protect 9%.
O=c1c2ccccc2nc2n1C(CSCc1ccc(Cl)cc1Cl)CS2 (centres undefined) was read as PNC assembly inh -14, HttQ103 aggreg 8.9µM* and HTT ATP protect -41%.
CCC(=O)NC(=S)Nc1ccccc1C(=O)NC1CCCCC1 was read as PNC assembly inh 27 and HttQ103 aggreg -11%.
Screening Cc1ccccc1N1C(=O)CC(Sc2nnc(-c3ccccc3)o2)C1=O (centres undefined) returned PNC assembly inh -24, HttQ103 aggreg 22µM* and HTT ATP protect -96%.
For O=c1c(Cl)c(NCC2CCCO2)cnn1C12CC3CC(CC(C3)C1)C2 (centres undefined) the results were HttQ103 aggreg 2% and HTT ATP protect -98%.
`Cc1cc(Cl)ccc1OCCCC(=O)Nc1cccnc1` gave PNC assembly inh -18, HttQ103 aggreg 5% and HTT ATP protect -11%.
Cc1nn(-c2ccccc2)c(N)c1C(c1ccc(C(C)C)cc1)c1c(C)nn(-c2ccccc2)c1N was read as PNC assembly inh inconclusive, HttQ103 aggreg -10% and HTT ATP protect -6%[10 µM].
CN(Cc1ccco1)c1ncnc2ccc(-c3ccccc3Cl)cc12 was read as HTT ATP protect -100%.
Screening O=C1CCC(C(=O)Nc2nnc(C3CC3)s2)=NN1 returned HttQ103 aggreg -11% and HTT ATP protect -34%.
`COc1ccc(-c2nnc(SCC(=O)c3ccc(C)o3)o2)cc1` gave PNC assembly inh -119*, HttQ103 aggreg -24% and HTT ATP protect 17%[10 µM].
CCc1cccc(CC)c1NC(=O)C1CN(S(=O)(=O)c2ccccc2)CCN1S(=O)(=O)c1ccccc1 (centres undefined) was read as PNC assembly inh -111*, HttQ103 aggreg inconclusive and HTT ATP protect 30%[10 µM].
Screening NC(=O)c1ccccc1Nc1nc2nc3ccccc3c(=O)n2cc1Br returned HttQ103 aggreg -22%[9.22 µM] and HTT ATP protect -12%[10 µM].
For Cc1cc(NC(=O)CCC(=O)N(Cc2cccs2)C(C(=O)NC2CCCC2)c2ccccc2)no1 (centres undefined) the results were PNC assembly inh inconclusive, HttQ103 aggreg -13% and HTT ATP protect 0%[10 µM].
For Cc1ccc(S(=O)(=O)NNC(=O)c2cnn(-c3ccccc3)c2-n2cccc2)cc1 the results were PNC assembly inh -18, HttQ103 aggreg 13% and HTT ATP protect -23%.
For CC1CCC(C(C)[C@H]2CCC3C4CC(=O)C5C[C@@H](O)CC[C@]5(C)C4CC[C@@]32C)=NC1 (some centres undefined) the results were HTT ATP protect -56%.
For COC(=O)c1cccc2c1-c1ccccc1/C2=N/O the results were PNC assembly inh 26, HttQ103 aggreg 10µM* and HTT ATP protect 22%.
CC1Oc2ccccc2N(CC(=O)N(Cc2ccccc2)Cc2ccccn2)C1=O (centres undefined) was read as PNC assembly inh inconclusive, HttQ103 aggreg -1% and HTT ATP protect 6%[10 µM].
Screening COc1ccc(OC)c(CN2CCN(C(=O)c3cccs3)CC2)c1 returned PNC assembly inh -28, HttQ103 aggreg -11% and HTT ATP protect -6%.
`C=CCN(CC(=O)Nc1c(C)cccc1CC)C(=O)SCCC` gave PNC assembly inh inconclusive, HttQ103 aggreg 10% and HTT ATP protect -9%.
For CCCCCOc1ccc(Br)cc1/C(C)=N/NC1=NCCN1 the results were PNC assembly inh -88*, HttQ103 aggreg inconclusive and HTT ATP protect -29%[1.9 µM].
For Cc1ccc(-n2nnnc2SCC(=O)N2CCc3ccccc3C2)c(C)c1 the results were PNC assembly inh inconclusive, HttQ103 aggreg -18% and HTT ATP protect 5%[10 µM].

Compound activity: PubChem, National Center for Advancing Translational Sciences (NCATS)
